The values below come from PubChem BioAssay (Tox21).

Assay [1] can be described thus: qHTS assay to identify small molecule agonists of the RXR signaling pathway - cell viability counter screen (AID 1159529). Note: series mostly up to about 77 µM; nearly all actives have a fitted effect of over 50% in size. The gist of the method: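 CellTiter-Glo luminescence gave viability in the wells also read for beta-lactamase. Cells (RXR-alpha-UAS-bla HEK 293T, 2% charcoal-stripped FBS medium) had 5 hr plating, then 16 hr compound exposure at 37 C; tetraoctyl ammonium bromide served as positive control.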
For orientation: qHTS replaces the single test concentration by a dilution series.

The nature of assay [2]: qHTS assay to identify small molecule antagonists of the retinoid acid receptor (RAR) signaling pathway - cell viability counter screen (AID 1159551). Note: nearly all actives have a fitted effect of over 35% in size. The procedure, abridged: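 Retinol-stimulated (1 uM final) C3RL4 cells, compound 6 h, 37 C; readout CellTiter-Glo luminescence (ATP) after 30 min RT incubation.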
The nature of assay [3]: qHTS assay to identify small molecule antagonists of the estrogen related receptor (ERR) signaling pathway from Tox21 library - cell viability counter screen (AID 1224834). Note: nearly all actives have a fitted effect of over 30% in size. The procedure, abridged:
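After 17.5 h of compound exposure at 37 C, ERR cells are incubated with CellTiter-Fluor for 30 min and fluorescence intensity serves as the viability measure.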

In assay [4] the target is Luciferin 4-monooxygenase (Photinus pyralis) (UniProt P08659). The assay is described as follows: qHTS assay to identify small molecule inhibitors of firefly luciferase (AID 1224835). Note: series mostly up to about 120 µM; nearly all actives have a fitted effect of over 25% in size. The gist of the method: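 Biochemical qHTS: compounds run as interplate titrations against purified firefly enzyme, with D-luciferin and ATP each at its KM concentration. Light output recorded by CCD imaging.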
Sequence of Luciferin 4-monooxygenase (Photinus pyralis) (P08659 whole entry, looked up): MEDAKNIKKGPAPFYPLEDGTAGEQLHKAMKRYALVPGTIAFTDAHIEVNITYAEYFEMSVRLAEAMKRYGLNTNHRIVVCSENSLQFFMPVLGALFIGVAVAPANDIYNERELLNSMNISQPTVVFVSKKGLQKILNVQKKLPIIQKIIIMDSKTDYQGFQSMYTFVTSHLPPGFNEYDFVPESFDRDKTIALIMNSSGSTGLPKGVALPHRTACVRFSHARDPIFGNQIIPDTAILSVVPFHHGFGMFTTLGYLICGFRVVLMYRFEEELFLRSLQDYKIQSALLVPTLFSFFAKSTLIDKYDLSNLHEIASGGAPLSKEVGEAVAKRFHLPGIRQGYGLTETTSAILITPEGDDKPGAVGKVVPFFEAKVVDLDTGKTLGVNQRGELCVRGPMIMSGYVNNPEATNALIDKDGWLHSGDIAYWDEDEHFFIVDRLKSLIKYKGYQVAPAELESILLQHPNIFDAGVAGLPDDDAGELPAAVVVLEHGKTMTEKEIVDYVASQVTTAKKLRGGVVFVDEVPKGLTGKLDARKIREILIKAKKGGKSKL

Assay [5] is described as follows: qHTS assay to identify small molecule agonists of the constitutive androstane receptor (CAR) signaling pathway - cell viability counter screen (AID 1224836). Note: series mostly up to about 92 µM; nearly all actives have a fitted effect of over 45% in size. The gist of the method: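 Cell viability multiplexed with the CAR agonist screen: CellTiter-Fluor fluorescence after 23 hr at 37 C. HepG2-CYP2B6-hCAR cells got compounds at 15 concentrations with PK11195 at 0.75 uM final.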

Assay [6] in a line: qHTS assay to identify small molecule antagonists of the constitutive androstane receptor (CAR) signaling pathway - cell viability counter screen (AID 1224837). Note: series mostly up to about 92 µM; nearly all actives have a fitted effect of over 45% in size. The gist of the method: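 Counter screen run in HepG2-CYP2B6-hCAR cells: 4 hr settle, compound titration (15 concentrations) with 50 nM CITCO, 23 hr at 37 C/5% CO2, CellTiter-Fluor fluorescence.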
The nature of assay [7]: qHTS assay to identify small molecule antagonists of the estrogen related receptor signaling pathway with the pleiotropic PPARgamma coactivator (PGC) from Tox21 10K library - cell viability counter screen (AID 1224840; active = well fitted cell-killing curve with a large enough effect in the repeat runs, not every such curve was filed as active; note: nearly all actives have a fitted effect of over 40% in size). The gist of the method: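 Following seeding of 2,000 PGC/ERR cells/well and 6 hours' incubation, test compounds were delivered in DMSO. The plates then sat 17.5 hours at 37 C before a fluorogenic live-cell protease reagent (CellTiter-Fluor) was read after 30 min.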

A short description of assay [8]: qHTS assay to identify small molecule antagonists of the estrogen related receptor signaling pathway with the pleiotropic PPARgamma coactivator (PGC) from Tox21 10K library (AID 1224841; call rule not given here; note: series mostly up to about 92 µM; actives are mostly falling curves and most rising ones were filed inactive; nearly all actives have a fitted effect of over 50% in size). The procedure, abridged: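 qHTS antagonist format: PGC/ERR cells, 2k/well, compound in DMSO by pin transfer after 6 h attachment, 18 h treatment at 37 C, One-Glo luminescence read at 30 min.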

A short description of assay [9]: qHTS assay to identify small molecule agonists of the estrogen related receptor signaling pathway with the pleiotropic PPARgamma coactivator (PGC) from Tox21 10K library (AID 1224842). Note: nearly all actives have a fitted effect of over 15% in size. The procedure, abridged:
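PGC/ERR reporter cell line, 2,000 cells per well, incubated 6 h at 37 C before 23 nL compound in DMSO was added. After 18 h at 37 C, One-Glo luminescence read following 30 min at room temperature.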

For assay [10], the target named is Thyrotropin receptor (Homo sapiens) (UniProt P16473). The experiment in a line: qHTS assay to identify small molecule agonists of the thyroid stimulating hormone receptor (TSHR) signaling pathway (AID 1224843; calls by dose curve; note: nearly all actives have a fitted effect of over 45% in size). The procedure, abridged: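 Steps: seed 800 TSHR-HEK293 cells per well; add test compound and hold 30 min at ambient temperature; dispense cAMP-d2 then anti-cAMP cryptate; incubate 1 h at ambient; measure fluorescence intensity.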
Sequence of Thyrotropin receptor (Homo sapiens) (P16473 whole entry, looked up): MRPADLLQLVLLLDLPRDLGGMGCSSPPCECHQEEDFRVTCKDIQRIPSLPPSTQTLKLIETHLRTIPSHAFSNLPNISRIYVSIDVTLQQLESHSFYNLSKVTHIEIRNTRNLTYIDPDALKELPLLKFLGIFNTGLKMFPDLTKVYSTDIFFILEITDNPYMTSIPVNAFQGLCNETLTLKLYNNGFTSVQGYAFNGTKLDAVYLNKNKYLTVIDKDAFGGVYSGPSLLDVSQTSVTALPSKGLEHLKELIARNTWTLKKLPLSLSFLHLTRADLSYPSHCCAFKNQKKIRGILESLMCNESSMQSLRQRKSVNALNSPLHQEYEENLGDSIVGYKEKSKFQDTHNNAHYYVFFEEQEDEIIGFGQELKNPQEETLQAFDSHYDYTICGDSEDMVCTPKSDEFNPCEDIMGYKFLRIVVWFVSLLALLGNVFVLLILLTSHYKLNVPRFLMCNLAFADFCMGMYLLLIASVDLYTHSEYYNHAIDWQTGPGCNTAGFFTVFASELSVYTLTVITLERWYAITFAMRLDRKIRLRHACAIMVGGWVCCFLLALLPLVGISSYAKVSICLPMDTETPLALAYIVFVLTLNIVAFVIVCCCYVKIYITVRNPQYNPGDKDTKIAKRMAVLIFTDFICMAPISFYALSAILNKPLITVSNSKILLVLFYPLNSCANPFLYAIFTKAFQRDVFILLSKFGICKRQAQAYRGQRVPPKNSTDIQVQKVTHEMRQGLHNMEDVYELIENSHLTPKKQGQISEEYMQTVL

The nature of assay [11]: qHTS assay to identify small molecule agonists of the hypoxia (HIF-1) signaling pathway - cell viability counter screen (AID 1224844; calls by dose curve; note: nearly all actives have a fitted effect of over 50% in size). The procedure, abridged:
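Cells (HRE-bla ME-180, 2,000 per well) sat 5 hrs at 37C, got compound for 17 hrs, were read for CCF4-AM FRET, and were finally lysed with CellTiter-Glo for a 30 min room-temperature luminescence read.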

Assay [12] can be described thus: qHTS assay to identify small molecule antagonists of the retinoic acid receptor (RAR) signaling pathway (AID 1159552; note: nearly all actives have a fitted effect of over 50% in size). The gist of the method: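 Luminescent RARE reporter read-out in C3RL4 cells: 6 hr co-treatment at 37 C of test compounds with retinol at 1 uM final. Cells plated overnight beforehand; luciferase reagent incubated 30 min at room temperature before reading.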

A short description of assay [13]: qHTS assay to identify small molecule agonists of the retinoic acid receptor (RAR) signaling pathway (AID 1159553). The procedure, abridged: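 Reporter readout comes from luciferase under RARE control in C3RL4 cells; compound exposure lasts 6 hr at 37 C in 5% CO2, and luminescence is recorded following a 30 min room-temperature incubation with reagent.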
Assay [14] addresses Nuclear receptor subfamily 1 group I member 3 (Homo sapiens) (UniProt Q14994). The experiment in a line: qHTS assay to identify small molecule antagonists of the constitutive androstane receptor (CAR) signaling pathway (AID 1224838).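 Note: HepG2 cells stably expressing hCAR with CYP2B6 luciferase reporter stimulated by CITCO; nearly all actives have a fitted effect of over 40% in size.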 The procedure, abridged: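 Cell line: HepG2 double-stable for hCAR and CYP2B6-2.2kb reporter. Agonist: CITCO, 50 nM final. Compounds: 15 concentrations, 24 h, 37 C. Detection: ONE-Glo luminescence.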

Assay [15] shares this target. The experiment in a line: qHTS assay to identify small molecule agonists of the constitutive androstane receptor (CAR) signaling pathway (AID 1224839).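 For activation: HepG2 cells stably carrying human CAR and a CYP2B6 luciferase reporter; series mostly up to about 92 µM.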 Note: nearly all actives have a fitted effect of over 15% in size. Note: potency is the fitted concentration of half-maximal effect. The gist of the method:
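Luminescent ONE-Glo read-out after 24 hr, 37 C exposure of double-stable HepG2-CYP2B6-hCAR reporter cells to a 15-point compound series, in the presence of 0.75 uM PK11195 (final).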

Molecules are shown by their SMILES. Records with an inconclusive call do not appear. Values without a mark were called inactive. Active and inactive are the calls of the source. Unless noted, calls come from the whole dose curve; as a rule, active = well fitted curve in the direction sought with a large enough effect in the repeat runs; inconclusive = weak or mixed curves; inactive = no such curve, though single readings can be large; an effect the other way counts as inactive or inconclusive.
% is set by controls: 0 for no effect and ±100 for the full control effect.

Sequence of Nuclear receptor subfamily 1 group I member 3 (Homo sapiens) (Q14994 whole entry, looked up): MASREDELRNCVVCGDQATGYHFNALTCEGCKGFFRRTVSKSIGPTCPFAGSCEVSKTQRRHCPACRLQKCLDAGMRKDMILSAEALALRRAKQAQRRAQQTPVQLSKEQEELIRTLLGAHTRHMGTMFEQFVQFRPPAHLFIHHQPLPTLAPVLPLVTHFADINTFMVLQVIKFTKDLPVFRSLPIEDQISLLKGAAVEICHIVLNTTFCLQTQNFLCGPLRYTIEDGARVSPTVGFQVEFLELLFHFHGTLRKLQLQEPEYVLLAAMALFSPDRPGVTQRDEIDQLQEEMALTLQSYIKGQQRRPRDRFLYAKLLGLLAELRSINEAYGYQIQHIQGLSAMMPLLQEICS

As to `COc1cc(OC)nc(NC(=O)NS(=O)(=O)c2ncccc2OCC(F)(F)F)n1`, the Potency entry in assay [1], in assay [2], in [3], in assay [4], in [5] and in [6] was “inactive” each time. In addition, the Potency result in assay [7], in [8], in [10] and in [11] was “inactive” throughout. For the same molecule, the outcome in [9] was inactive.

In the case of `O=[N+]([O-])c1ccc(CBr)cc1`, the Potency result in assay [1], in assay [12], in assay [13], in assay [3], in assay [4] and in assay [5] was “inactive” each time. For the same molecule, the Potency result in [6], in [14], in [7] and in [10] was “inactive” each time.

As to `C[N+](=O)[O-]`, the Potency entry in assay [1], in assay [2], in [3], in [4], in [5] and in [6] was “inactive” in each case. Further, the Potency result in [7], in assay [8], in [10] and in assay [11] was “inactive” throughout. Moreover, the result in assay [9] was inactive.

For `Nc1c(Br)cc([N+](=O)[O-])cc1[N+](=O)[O-]`, the Potency entry in assay [1], in assay [12], in assay [13], in assay [4], in assay [5] and in assay [6] was “inactive” in each case. Also, the Potency result in [7], in assay [8], in [10] and in [11] was “inactive” each time. In addition, the result in assay [9] was inactive.

Turning to `CCN(CC)c1nc(C)cc(OP(=S)(OC)OC)n1`, the Potency result in [1], in assay [13], in [3], in assay [4], in assay [5] and in assay [6] was “inactive” in each case. Further, the Potency entry in [14], in [7], in [10] and in [11] was “inactive” throughout. In addition, the Potency in assay [15] is 48.6 µM (active).

Consider `O=C1c2ccccc2C(=O)c2ccccc21`, for which the activity change, negative = cytotoxicity in assay [1] is 3.01% [at 15.8 µM]; in assay [2] it was 3.84% [at 19 µM]; in assay [6], 4.8% [at 19 µM]; in assay [11], -0.0454% [at 15.8 µM]. The results for the viability change, negative = cytotoxic in [3], in assay [5] and in assay [7] were 0.548% [at 19 µM], 5.88% [at 19 µM] and 4.21% [at 19 µM], respectively. Moreover, the activity change, negative = inhibition in [4] is 3.8% [at 23.6 µM]. Moreover, in [8], the activity, negative = inhibition was 16.6% [at 19 µM]. Also, the activation in assay [10] was -2.19% [at 19 µM].

Take `COc1ccc2c(c1OC)CN1CCc3cc4c(cc3C1C2)OCO4` (centres undefined): the Potency entry in assay [1], in assay [2], in [4], in assay [5], in [6] and in [7] was “inactive” in each case. In addition, the Potency entry in [10] and in [11] was “inactive” each time.

On to `CCOC(=O)C(c1c(O)c2ccccc2oc1=O)c1c(O)c2ccccc2oc1=O`, for which the Potency entry in [1], in [2], in assay [3], in assay [5], in [6] and in assay [15] was “inactive” throughout. Besides, the Potency result in [7] and in assay [10] was “inactive” throughout.

Consider `CC(Cl)(Cl)[N+](=O)[O-]`, for which the Potency result in assay [1], in assay [12], in assay [13], in [3], in assay [4] and in [5] was “inactive” each time. Also, the Potency entry in assay [6], in assay [14], in [7], in assay [8], in [10] and in assay [11] was “inactive” in each case.

With `O=[N+]([O-])c1ccc2c3c(cccc13)CC2`, the Potency result in assay [1], in [13], in [3], in [4], in assay [5] and in [6] was “inactive” each time. Besides, the Potency entry in assay [7], in [10] and in assay [11] was “inactive” in each case.

For `[O]=[Cd]`, the Potency result in assay [1], in assay [2], in [3], in assay [4], in assay [5] and in assay [6] was “inactive” throughout. Besides, the Potency entry in [7], in assay [10] and in assay [11] was “inactive” each time. In [9], the outcome was inactive.

As for `CC(CC(C#N)(c1ccccc1)c1ccccc1)N(C)C` (centres undefined), the Potency entry in [1], in [2], in [4], in [6], in assay [14] and in [7] was “inactive” each time. Also, in [10], the Potency result was “inactive”. In addition, the Potency in [15] was 27.2 µM (active).
